Laboratory results as given in PubChem BioAssay (NCATS).
Several values for one entry are separate records, joined by “and”; a condition that tells them apart may be missing. Identical values can stand only once. Inconclusive results are not listed. Activity calls are given as the source filed them. Unless noted, calls come from the whole dose curve; as a rule, active = well fitted curve in the direction sought with a large enough effect; inconclusive = small, poorly fitted or top-dose-only effect, or another doubt; inactive = no such curve, though single readings can be large; an effect the other way counts as inactive or inconclusive.

What was measured:
[1] = biological target: Glucocorticoid receptor (Homo sapiens) (UniProt P04150); assay: GR-GFP Redistribution (AID 450;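 active = compounds whose dose series gives a full or clear partial fitted curve of increased nuclear translocation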; note: potency is the fitted concentration of half-maximal effect); details: U2OS GR-GFP nuclear translocation, laser cytometry, 2 h
[2] = biological target: Mitogen-activated protein kinase 10 (Mus musculus) (UniProt Q61831); assay: JNK3 AlphaScreen Assay (AID 530; active = well fitted curve in either direction with a large enough effect, not every such curve was filed as active;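 note: kinase came from lysate of stimulated human HepG2 cells; signal reports phosphorylation of biotinylated GST-cJun 1-79 at Ser73 with 10 µM ATP; % is set by controls: 0 for no effect and ±100 for the full control effect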)
How it was run: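 Phosphorylation of biotinylated GST-cJun(1-79) at Ser73 is measured by AlphaScreen proximity luminescence. Enzyme is JNK3 in HepG2 lysates activated with interleukin-1beta and tumor necrosis factor alpha; ATP is 10 uM final.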

[3] = biological target: 3',5'-cyclic-AMP phosphodiesterase 4B (Homo sapiens) (UniProt Q07343); assay: qHTS Assay for Inhibitors of PDE-IV (AID 607; active = well fitted activation curve with a large enough effect in the main read-out, with a control signal flat, not every such curve was filed as active; note: % of control where 0% means no effect)
How it was run: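 Cell-based read-out of cAMP via a modified cyclic nucleotide-gated channel and membrane potential dye (535/590 nm) in HEK293 cells expressing PDE4 endogenously. Compounds tested up to 22.9 uM final; 100 uM RO 20-1724 reference.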

[4] = Confirmation and Secondary Assay for Modulators of Hemoglobin Beta Chain Splicing at IVS2 654 locus (AID 910);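 note: per-well total GFP intensity by laser scanning cytometry after 2-day treatment; % of control where 0% means no effect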
How it was run: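 HeLa cells stably carrying EGFP interrupted by mutant beta-globin IVS2-654 intron (CMV-driven) were treated with compound for 2 days at 37C; corrected splicing was scored as total peak GFP intensity per well (488 nm excitation, 500-520 nm emission).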

[5] = Confirmation and Secondary Assay for Modulators of Hemoglobin Beta Chain Splicing at IVS2 705 locus (AID 930);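 note: HeLa cells stably expressing the EGFP-705 splicing reporter; % of control where 0% means no effect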
How it was run: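 HeLa cells stably carrying EGFP interrupted by mutant beta-globin IVS2-705 intron (CMV-driven) were seeded at 500 cells/well, treated next day with compound for 2 days at 37C; corrected splicing restores EGFP, read as total peak GFP intensity per well.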

[6] = qHTS Assay for Lipid Storage Modulators (AID 1519; calls by dose curve; for activity change, negative = inhibition: % is set by controls: 0 for no effect and ±100 for the full control effect); details: Drosophila S3 cells, BODIPY lipid droplet/cell ratio, laser cytometry, cells loaded with oleic acid
How it was run: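 Cells seeded at 5,000 per well were treated with compounds over a concentration series and loaded with oleic acid (400 uM, as added). Lipid droplet fluorescence (488 nm excitation, 500-530 nm channel) was read by laser-scanning cytometry and normalized to 20 uM Triacsin C.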

[7] = biological target: Ubiquitin carboxyl-terminal hydrolase 1 (Homo sapiens) (UniProt O94782); assay: Inhibitors of USP1/UAF1: Pilot qHTS (AID 504865);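 note: rhodamine fluorescence freed from ubiquitin-rhodamine substrate followed over time; top concentration of the series differs between compounds; % is set by controls: 0 for no effect and ±100 for the full control effect; nearly all actives have a fitted effect of over 35% in size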
How it was run: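 USP1/UAF1 complex (1nM) preincubated with compound 15 min at room temperature, then Ub-Rho substrate (150nM final) added. Fluorescence read kinetically at 480/540 nm, 6 reads every 60 seconds. Buffer: 50mM HEPES pH 7.8, 0.5mM EDTA, 0.1 mg/ml BSA, 1mM TCEP, 0.01% Tween-20.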

[8] = biological target: DNA dC->dU-editing enzyme APOBEC-3G (Homo sapiens) (UniProt Q9HC16); assay: qHTS for inhibitors of Vif-A3G interactions: Validation (AID 588379); note: 0% is about no effect
How it was run: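 Yellow fluorescence (Ex 488, Em 500-530) of Vif-coexpressing HeLa A3G-eYFP cells, scanned by Acumen cytometer, reports blocked A3G degradation. Cells plated at 700/well overnight at 37 deg C before compound addition, then a further overnight compound incubation at 37 deg C.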

[9] = system: Zika virus NS2B-NS3 protease; assay: Primary screen GU AMC qHTS for Zika virus inhibitors (AID 1347154); note: potency is the fitted concentration of half-maximal effect; nearly all actives have a fitted effect of over 70% in size
How it was run: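 Unlinked Zika NS2B hydrophilic domain/NS3 protease domain noncovalent complex (25 nM final) in 10 mM Tris-HCl pH 8.0, 0.01% Tween 20, with AMC peptide substrate. Fluorescence (ex 340, em 450 nm) change over 15 min, room temperature; percent inhibition fitted to 4-parameter Hill equation.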

[10] = system: Zika virus NS2B-NS3 protease (linked construct); assay: Primary screen NINDS Rhodamine qHTS for Zika virus inhibitors (AID 1347160); note: % is set by controls: 0 for no effect and ±100 for the full control effect; nearly all actives have a fitted effect of over 55% in size
How it was run: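 Rhodamine110-peptide cleavage (1.5 µM substrate) by 25 nM linked NS2B-NS3 enzyme at pH 8.0 (Tris, Tween 20), after 15 min RT preincubation with compounds; 15-min fluorescence change normalized to controls and Hill-fitted.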

[11] = HPAF-II Cancer Cell Toxicity qHTS against the NCATS CANVASS Library (AID 1347346); note: potency is the fitted concentration of half-maximal effect; nearly all actives have a fitted effect of over 55% in size
How it was run: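 First, HPAF-II cells are plated (1000 cells/well) and held 4 h at 37 degrees C. Next, compounds are pin-transferred as an 11-point series. After 72 h, CellTiter-Glo is added and luminescence measured.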

[12] = Panc-1005 Cancer Cell Toxicity qHTS against the NCATS CANVASS Library (AID 1347349); note: potency is the fitted concentration of half-maximal effect; nearly all actives have a fitted effect of over 60% in size
How it was run: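 Cells were seeded at 1000 per well, allowed 4 h at 37 degrees C/5% CO2, then pin-treated with an 11-point compound series. After 72 h, viability was read as CellTiter-Glo luminescence following 15min at room temperature.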

[13] = A2780 Cisplatin Sensitive Ovarian Cancer Cell Toxicity qHTS against the NCATS CANVASS Library (AID 1347353); note: potency is the fitted concentration of half-maximal effect; nearly all actives have a fitted effect of over 60% in size
How it was run: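 Cells are plated at 750 per well and rest for 4 hours. Compounds are added across eleven concentrations, and incubated 72 hours before ATP is quantified by luminescence.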

[14] = UWB1.289-WTBRCA1 Cancer Cell Toxicity qHTS against the NCATS CANVASS Library (AID 1347354); note: % is set by controls: 0 for no effect and ±100 for the full control effect
How it was run: (§1)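 First, 1000 cells go into each well and rest for 4 hours. Next, an 11-point dilution range is pinned in. Plates then incubate 72 hours before CellTiter-Glo addition and luminescence reading.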

[15] = HEK-293 Cancer Cell Toxicity qHTS against the NCATS CANVASS Library (AID 1347355); note: potency is the fitted concentration of half-maximal effect; nearly all actives have a fitted effect of over 65% in size
How it was run: as §1

[16] = HPAF-II 24hr Apoptosis Induction qHTS against the NCATS CANVASS Library (AID 1347356); note: 0% is about no effect
How it was run: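 Cells seeded at 500 per well, then compounds pin-transferred in an 11-point concentration series. After 24 hours at 37 degrees C, Caspase-Glo 3/7 was added and luminescence measured following 15 min at room temperature.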

[17] = HEK293 18hr Apoptosis Induction qHTS against the NCATS CANVASS Library (AID 1347357); note: 0% is about no effect
How it was run: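 HEK293 cells (500 per well, DMEM with 10% FBS) were treated with natural products, incubated 18 hours at 37 degrees C, then caspase-3/7 activity was read by Caspase-Glo luminescence after 15 min at room temperature.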

[18] = HEK293 24hr Apoptosis Induction qHTS against the NCATS CANVASS Library (AID 1347359); note: 0% is about no effect
How it was run: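 HEK293 cells (500/well, DMEM + 10% FBS) were exposed to compounds in an 11-point series for 24 hours at 37 degrees C, then caspase-3/7 activity was read by Caspase-Glo DEVD luciferase luminescence after 15 min.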

[19] = HPAF-II 18hr Apoptosis Induction qHTS against the NCATS CANVASS Library (AID 1347360); note: 0% is about no effect
How it was run: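 HPAF-II cells (500/well, DMEM + 10% FBS) were exposed to compounds for 18 hours at 37 degrees C. Caspase-3/7 activity was then read by Caspase-Glo 3/7 luminescence after 15 min at room temperature.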

[20] = HEK293 12hr Apoptosis Induction qHTS against the NCATS CANVASS Library (AID 1347361); note: 0% is about no effect
How it was run: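 Read-out: Caspase-Glo 3/7 luminescence (DEVD substrate), 15 min RT. Preceded by 12 h compound exposure of HEK293, 500 cells/well, 11-pt qHTS titration; doxorubicin titration as control.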

DNA dC->dU-editing enzyme APOBEC-3G (Homo sapiens), sequence (Q9HC16 whole entry, looked up): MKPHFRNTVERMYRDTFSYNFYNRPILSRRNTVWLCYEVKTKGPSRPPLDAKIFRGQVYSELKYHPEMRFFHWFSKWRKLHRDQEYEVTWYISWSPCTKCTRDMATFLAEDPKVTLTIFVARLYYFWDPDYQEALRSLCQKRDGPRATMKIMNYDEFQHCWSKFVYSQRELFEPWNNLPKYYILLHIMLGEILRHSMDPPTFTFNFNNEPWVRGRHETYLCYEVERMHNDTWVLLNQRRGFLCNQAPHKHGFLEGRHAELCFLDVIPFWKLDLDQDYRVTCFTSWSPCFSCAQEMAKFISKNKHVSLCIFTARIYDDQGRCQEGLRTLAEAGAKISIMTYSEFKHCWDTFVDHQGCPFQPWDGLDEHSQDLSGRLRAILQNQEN
Glucocorticoid receptor (Homo sapiens), sequence (P04150 whole entry, looked up): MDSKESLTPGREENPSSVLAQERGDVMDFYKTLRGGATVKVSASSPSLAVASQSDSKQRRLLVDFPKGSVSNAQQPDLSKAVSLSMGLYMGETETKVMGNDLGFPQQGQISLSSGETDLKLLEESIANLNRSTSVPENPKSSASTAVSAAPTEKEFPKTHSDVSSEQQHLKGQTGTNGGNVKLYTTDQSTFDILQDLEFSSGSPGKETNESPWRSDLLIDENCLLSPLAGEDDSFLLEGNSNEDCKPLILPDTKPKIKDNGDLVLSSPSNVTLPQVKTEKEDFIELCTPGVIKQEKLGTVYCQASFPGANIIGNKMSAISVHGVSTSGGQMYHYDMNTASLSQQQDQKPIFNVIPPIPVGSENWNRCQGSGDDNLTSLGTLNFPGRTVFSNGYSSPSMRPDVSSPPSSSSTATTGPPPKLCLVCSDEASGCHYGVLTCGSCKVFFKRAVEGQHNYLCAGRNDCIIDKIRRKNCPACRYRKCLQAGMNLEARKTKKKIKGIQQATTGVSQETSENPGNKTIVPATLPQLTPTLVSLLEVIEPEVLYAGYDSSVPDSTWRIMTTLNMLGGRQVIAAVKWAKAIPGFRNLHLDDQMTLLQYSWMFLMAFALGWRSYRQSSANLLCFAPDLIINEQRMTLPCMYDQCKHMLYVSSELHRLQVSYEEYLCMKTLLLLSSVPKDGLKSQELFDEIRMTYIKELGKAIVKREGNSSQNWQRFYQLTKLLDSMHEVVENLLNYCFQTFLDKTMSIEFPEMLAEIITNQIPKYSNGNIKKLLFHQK
Ubiquitin carboxyl-terminal hydrolase 1 (Homo sapiens), sequence (O94782 whole entry, looked up): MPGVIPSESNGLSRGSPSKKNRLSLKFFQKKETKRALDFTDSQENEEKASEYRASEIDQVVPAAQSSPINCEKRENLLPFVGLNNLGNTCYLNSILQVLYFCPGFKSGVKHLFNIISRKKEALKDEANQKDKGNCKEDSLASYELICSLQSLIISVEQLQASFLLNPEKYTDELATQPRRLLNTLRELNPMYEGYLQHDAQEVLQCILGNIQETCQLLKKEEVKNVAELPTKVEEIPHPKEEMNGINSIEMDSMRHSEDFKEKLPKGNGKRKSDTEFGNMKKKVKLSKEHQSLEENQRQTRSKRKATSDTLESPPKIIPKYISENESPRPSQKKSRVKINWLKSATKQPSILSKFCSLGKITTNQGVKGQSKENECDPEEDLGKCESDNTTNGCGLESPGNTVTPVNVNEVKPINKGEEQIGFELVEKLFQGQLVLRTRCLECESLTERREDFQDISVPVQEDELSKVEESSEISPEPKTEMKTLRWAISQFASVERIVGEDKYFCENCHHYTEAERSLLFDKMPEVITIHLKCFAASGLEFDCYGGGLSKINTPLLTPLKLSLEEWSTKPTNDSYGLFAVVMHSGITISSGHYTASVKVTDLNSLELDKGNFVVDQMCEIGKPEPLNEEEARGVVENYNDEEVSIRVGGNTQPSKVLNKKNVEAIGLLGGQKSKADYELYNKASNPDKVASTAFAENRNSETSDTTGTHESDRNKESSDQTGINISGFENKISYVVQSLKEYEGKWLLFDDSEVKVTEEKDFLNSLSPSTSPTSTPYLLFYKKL
3',5'-cyclic-AMP phosphodiesterase 4B (Homo sapiens), sequence (Q07343 whole entry, looked up): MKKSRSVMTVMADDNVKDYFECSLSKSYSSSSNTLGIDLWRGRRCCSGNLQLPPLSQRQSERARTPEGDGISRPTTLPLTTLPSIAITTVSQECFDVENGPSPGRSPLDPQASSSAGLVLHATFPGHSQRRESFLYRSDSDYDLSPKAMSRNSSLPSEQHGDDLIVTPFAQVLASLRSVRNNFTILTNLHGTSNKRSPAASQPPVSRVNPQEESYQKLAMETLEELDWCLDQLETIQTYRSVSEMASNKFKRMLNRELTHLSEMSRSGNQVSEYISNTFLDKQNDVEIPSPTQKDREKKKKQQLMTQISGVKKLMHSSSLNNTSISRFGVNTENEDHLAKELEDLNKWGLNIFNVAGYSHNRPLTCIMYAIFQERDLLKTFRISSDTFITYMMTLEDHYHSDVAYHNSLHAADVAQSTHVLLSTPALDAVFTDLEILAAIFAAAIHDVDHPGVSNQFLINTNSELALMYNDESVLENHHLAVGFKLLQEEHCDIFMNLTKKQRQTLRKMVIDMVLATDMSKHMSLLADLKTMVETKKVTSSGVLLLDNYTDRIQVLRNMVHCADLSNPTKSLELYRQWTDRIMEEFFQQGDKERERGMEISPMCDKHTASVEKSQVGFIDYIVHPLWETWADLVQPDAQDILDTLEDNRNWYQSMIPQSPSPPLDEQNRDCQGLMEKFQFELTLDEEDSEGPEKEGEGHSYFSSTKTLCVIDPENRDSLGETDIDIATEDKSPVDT

COc1ccc2c(c1)[nH]c1c(C)nccc12
-9.39% and 13.6%: max response ([6]; measured here: lipid channel max response)
-2.86% and 7%: max response ([6]; measured here: cell count channel max response)
active: Potency [9] 3.36 µM | Potency [11] 27.3 µM | Potency [12] 30.6 µM | Potency [13] 19.1 µM | Potency [15] 7.62 µM
inactive: Potency [1] > 20.6 µM | outcome [2] | Potency [3] | Potency [4] | outcome [5] | activity change, negative = inhibition ([6]; at 25.7 µM (top of the series)) -4.61% | activity change, negative = inhibition ([6]; at 57.5 µM (top of the series)) 2.5% | Potency [7] | Potency [8] | Potency [10] | Potency [14] | outcome [16] | Potency [17] | Potency [18] | outcome [19] | Potency [20]
